Rows were chosen to be rich in hits. Some 21% of all compounds tested hit in one or more screens of this group.
Pf growth 96h: P. falciparum growth inhibition at 96 hour, primary screen for plastid delayed-death inhibitors | P. falciparum luciferase reporter growth, 96 h | Potency, µM (titrated, usually from 28.7 µM), for the others: at the top dose activity change, negative = inhibition, usual class: inhibitors | hit rate 6.9% among 320,000 | AID 504834; further: potency means the concentration at half of the fitted maximal effect; on the % scale 0 is the no-effect control and ±100 the full control effect
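Delayed-death screen, second-generation endpoint: infected erythrocytes, 2% hematocrit, 0.05% parasitemia final; 96 hours at 37 C, 5% CO2; luciferase detection reagent; luminescence decrease equals reduced growth.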
CHX counter: counter-screen for Shiga toxin inhibitors: cycloheximide protein synthesis inhibition. max response, %. cell reporter, cycloheximide protein synthesis inhibition counterscreen. hit rate 12% among 300,000; in the data active means max response mostly above about 13%, no sharp cut-off; inactive means mostly below about 14%; further: read at 38.3 µM for the half of the compounds with a filed dose; 0% is about no effect
Shiga inhibitor: inhibitors of Shiga toxin in Vero cells | hit rate 9.2% among 290,000 | Vero cells, Shiga toxin protein synthesis inhibition reporter | inhibition, % at 38.7 µM; in the data active means inhibition mostly above about 28%, no sharp cut-off; inactive means mostly below about 43%; further: 0% is about no effect
Pf growth 48h: P. falciparum growth inhibition at 48 hours (one generation); P. falciparum luciferase growth in erythrocytes, 48 h; Potency, µM (titrated, usually from 28.7 µM), for the others: top-dose activity change, negative = inhibition, hits mostly inhibitors; hit rate 5.9% among 310,000; AID 504832; further: potency means the concentration at half of the fitted maximal effect; on the % scale 0 is the no-effect control and ±100 the full control effect
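Here the parasites carry a stable luciferase gene and grow inside erythrocytes in Albumax-based RPMI medium with compound for one erythrocytic cycle. Activity is scored as loss of luminescent signal.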
* hit, by the source's call; i = inactive; ? = inconclusive; · = no result shown; [ ] = another dose, or the depositor's remark. Unless noted, the call rests on the fitted dose curve; in most records, active means well fitted inhibition curve with a large enough effect; inconclusive means small, poorly fitted or top-dose-only effect, or another doubt; inactive means no such curve, though single readings can be large or run the other way.

SMILES	Pf growth 96h	CHX counter	Shiga inhibitor	Pf growth 48h
CC1=CC(C)(C)N(C(=O)CSc2nnc(-c3ccc(C)cc3)o2)c2ccc(C)cc21	9.3µM*	11	-9	·
CCOc1ccc(CCNc2ccc3nnc(-c4ccccc4)n3n2)cc1OCC	4.7µM*	-3	-19	?
CNC(=O)/C(C#N)=C/c1ccc(-c2ccc(Cl)cc2)o1	?	28*	76*	18%
Cc1cc(Cl)ccc1OCC(=O)NNC(=O)c1ccco1	11%	35*	35*	21%
CCN1C(=O)[C@@H]2[C@@H](c3ccc(-c4ccc(Cl)c(Cl)c4)cc3)N3CCCC[C@@]3(C(=O)OC)[C@@H]2C1=O	?	·	·	0%
COc1cc(SC)ccc1C(=O)NCC1CCCO1 (stereo not drawn)	·	24*	74	38%
O=C(NCCO)c1cc2c([nH]c3ccccc32)c(-c2ccc(F)cc2)n1	15µM*	-1	1	?
Cc1ccc(N(C(=O)c2csnn2)C(C(=O)NC2CCCCC2)c2cccnc2)c(C)c1 (stereo not drawn)	?	-4	-23	-20%
O=C(COC(=O)c1ccccc1[N+](=O)[O-])NCCCc1ccccc1	28%	38*	70*	12%
Cn1c(NC(=O)/C=C/c2c(F)cccc2Cl)cc(=O)n(C)c1=O	?	1	29	?
Cc1ccc(-c2cc(C(=O)NCc3ccc4c(c3)OCO4)[nH]n2)c(O)c1C	12µM*	12	8	0%
COc1ccc(S(=O)(=O)N2CCc3ccccc32)cc1C(=O)NCc1ccco1	?	·	·	13µM*
CC(c1ccco1)N(C(=O)c1ccccc1NS(=O)(=O)c1ccc(Cl)cc1)c1ccccn1 (stereo not drawn)	?	-3	-8	-7%
C=C1SC(=Nc2c(C)cccc2Cl)N(C(=O)c2sc3ccccc3c2Cl)C12CCCCC2	1.9µM*	-1	-6	?
CN(Cc1ccon1)C(=O)C1CCC(=O)N(CCc2ccc(Cl)cc2)C1 (stereo not drawn)	?	-2	12	5%
Cc1ccc(-n2c(O)c(C=Nc3ccc(S(=O)(=O)N(C)C)cc3)c(=O)[nH]c2=O)cc1	2.1µM*	-3	-4	·
O=C(Nc1ccc2c(c1)OCCO2)c1cc(-n2cnnc2)ccc1Cl	36%	-2	-11	7%
N/C(CS(=O)(=O)c1ccccn1)=N\OC(=O)c1ccccc1Cl	156%	40*	57*	62%
O=C(Nc1ccc(Br)cc1)c1ccc2c(c1)OCO2	102%	38*	162*	123%
Cc1ccc(-c2nn(-c3ccccc3)cc2/C=N/O)cc1	?	1	17	·
Cn1c(-c2ccccc2)cnc1NCc1cc2c(cc1[N+](=O)[O-])OCO2	?	53*	60*	-1%
O=C(Cn1cc2c(n1)CCCC2)Nc1ccccc1Cl	?	-2	16	?
COC(=O)[C@H](Cc1ccccc1)NC(=O)NCCc1ccccc1F	7%	-4	5	25%
CC(=O)Nc1ccccc1OCC(=O)c1cc(C)n(Cc2cccs2)c1C	56%	66*	127*	150%
C=CCn1c(C)cc(C(=O)CN2C(=O)c3ccccc3S2(=O)=O)c1C	-35%	·	·	?
SMILES	Pf growth 96h	CHX counter	Shiga inhibitor	Pf growth 48h
COc1ccc(Cl)cc1-c1nc(SCC(=O)NC2CC2)n[nH]1	1%	9	13	0%
Cc1ccc(OCC(=O)Nc2cnn(CCCC(=O)O)c2)c([N+](=O)[O-])c1	50%	-4	2	-42%
O=C(/C=C/c1ccccc1)NC(=S)NNC(=O)c1ccco1	3%	20*	65*	31%
CC(=O)Nc1ccc(/C=N/OCC(=O)Nc2ccc(C)cc2)cc1	100%	23*	15*	41%
CCc1ccc(NS(=O)(=O)c2ccc3[nH]cc(C(=O)N(C)Cc4ccco4)c(=O)c3c2)cc1	-29%	-4	-13	-19%
O=Nc1ccc(NOC(=O)c2ccccc2Br)cc1	-18%	85*	127*	-2%
Cc1ccc(C)n1-c1ccc(-c2nnco2)cc1	12µM*	6	-4	-6%
COC(CNC(=O)CCc1c(C)nc2c(-c3ccccc3)c(C)nn2c1C)OC	5%	-4	-2	2%[0.00184 µM]
Cc1ccc(C2=NNC3(CCOC(C)(C)C3)S2)cc1 (stereo not drawn)	?	37*	54*	63%
O=C(Nc1cccc(S(=O)(=O)N2CCCCC2)c1)c1cc2ccccc2o1	-106%	·	·	?
CC(C)(C)c1ccc(C(=O)NC(=S)Nn2cnnc2)cc1	?	19*	120*	8%
CC1CCC/C(=C(\C#N)c2nc(-c3cc4ccccc4oc3=O)cs2)C1 (stereo not drawn)	6.6µM*	51*	89*	296%
Cc1cc(C(=O)CSc2nc3ccccc3[nH]2)c(C)n1C	-2%	46*	54*	-39%
CCCCc1c(O)nc(SCC(=O)c2ccccc2)n(-c2ccccc2OC)c1=O	-5%	-1	-3	-11%
CC(NC(=O)c1cc2ccccc2o1)c1ccccc1 (stereo not drawn)	i	-3	10	-1%
CCOC(=O)N1CCN(Cc2c(NC(=O)c3ccco3)sc(C)c2C)CC1	?	13	1	8%
OCC[C@H]1C[C@@H](O)[C@H](O)[C@]2(OCCc3ccccc32)O1	-10%	·	·	?
NCCCC[C@H](NC(=O)CNC(=O)[C@@H]1CCCN1C(=O)[C@H](Cc1ccc(O)cc1)NC(=O)CN)C(=O)N[C@@H](Cc1ccccc1)C(=O)O	·	-7	-7	·
COc1ccc(CC(=O)NC2CC2)cc1OC	0%	1	-4	0%
COc1cc(CC(=O)O)ccc1OCc1ccccc1	41%	2	7	4%
COc1ccc(CNC(=O)CN2C(=O)NC3(CCCc4sccc43)C2=O)cc1OC (stereo not drawn)	4.1µM*	·	·	?
CC1CCN(C(=O)c2ccc3ccccc3c2)CC1	?	39*	52*	-35%
Cc1ccc(CCN2CC(C(=O)NC3CCCC3)CC2=O)cc1 (stereo not drawn)	-2%	-2	-3	26%
CC(C)c1ccc(NC2CCCN(C(=O)CCc3cn[nH]c3)C2)cc1 (stereo not drawn)	?	1	11	0%
Cc1ccccc1Cn1nnc(C(=O)Nc2ccc3c(c2)OCCO3)c1N	121%	·	·	113%
SMILES	Pf growth 96h	CHX counter	Shiga inhibitor	Pf growth 48h
COCCN(C(=S)Nc1cccc(C)c1)C(C)c1cccnc1 (stereo not drawn)	0%	-6	-14	-2%
CN(C)C(=O)c1ccc(NC(=O)c2ccc(-c3ccc(Cl)cc3)o2)cc1	?	·	·	4%
Cc1ccc(C(=O)NCCc2nnc3ccc(SCC(=O)Nc4ccccc4C)nn23)cc1	10µM*	-3	-5	?
COc1cccc(N(CC(=O)NCCSCc2ccc(Cl)cc2)S(C)(=O)=O)c1	304%	-1	·	-33%
COc1ccc(C(=O)Nc2cccc3cccnc23)cc1OC	-13%	10	5	·
CCN(CC)C(=O)COc1ccc(C=O)cc1OC	?	-3	-10	13%
COc1ccc(-n2nc([N+](=O)[O-])c(=NCc3cccnc3)n2O)cc1	?	65*	26	227%
COc1cccc(NC(=O)c2cccc(C(=O)Nc3cccc(OC)c3)c2)c1	-26%	7	1	70%
O=C(CN1CCCc2ccccc21)Nc1cc(S(=O)(=O)N2CCCC2)ccc1Cl	8.3µM*	·	·	13µM*
